The values that follow come from PubChem BioAssay AID743441 (Broad Institute, 2014).

A short description of this assay: HEK293T cell cytotoxicity, dose response, cytotoxicity control, CellTiter-Glo luminescence, cherry-picked samples, set 4 (AID 743441). As to conditions: HEK293T viability, ATP luminescence CellTiter-Glo, 72 h; series mostly up to 26 µM. A general note: In ATP-based viability assays light output follows the ATP content of the culture.

Potency and affinity values are given separately. Calls of active or inactive are those of the source.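 The calls were made as follows: active = cell toxicity seen as a signal drop, with half-maximal potency at most twice the top valid dose; inconclusive = flat curve with a partial drop, or a poor fit; inactive = the rest, including rises in signal.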

Regarding `CCOC(=O)c1c(NC(=O)Cc2cccs2)sc(C)c1C`, the result was inactive.
Next, `COc1ccc(Nc2oc(-c3ccco3)nc2S(=O)(=O)c2ccc(F)cc2)cc1`: “inactive”.
Next, `COc1cccc(C(=O)Nc2cc(C)nn2-c2ccccc2)c1OC`: “inactive”; `CC[C@H]1OC(=O)[C@H](C)[C@@H](O[C@H]2C[C@@](C)(OC)[C@@H](O)[C@H](C)O2)[C@H](C)[C@@H](O[C@@H]2O[C@H](C)C[C@H](N(C)C)[C@H]2O)[C@](C)(O)C[C@@H](C)[C@@H]2N[C@@H](COCCOC)O[C@H]([C@H]2C)[C@]1(C)O`: “inactive”.
